Changes are numbered by the printed parent chain.
Columns and labels:
Test in all cases: HT-SELEX; high values mean tight binding
Conditions in all cases: protein: recombinant; vector His6-GST; dsDNA, one strand shown
SALL4 ZFC4 WT (HT-SELEX) = target: T1, SALL4 ZFC4 WT (HT-SELEX) (Mus musculus, UniProt Q8BX22 870-940)
T1 sequence: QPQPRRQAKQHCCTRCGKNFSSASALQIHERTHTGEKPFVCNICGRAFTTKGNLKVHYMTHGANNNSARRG
In short: (§1)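 Binding signal is defined as the fold change of each canonical k-mer's read fraction versus the initial random library. Selections used 1 µg of purified recombinant mouse SALL4 zinc finger cluster 4 (residues 870–940) with library DNA (1.5 µg first cycle, 200 ng later) in 100 µl of 10 mM Tris–HCl pH 7.5, 50 mM NaCl, poly(dI-dC) and DTT, for 10 min at room temperature, followed by Ni2+ bead capture, washing and PCR. Up to 6 such cycles were run in triplicate before MiSeq sequencing and 6-mer scanning.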

[1] = target: T2, SALL4 ZFC4 R900W (HT-SELEX) (Mus musculus, UniProt Q8BX22 870-940, R900W)
T2 sequence: T1 sequence with R31W
In short: as §1

[2] = target: T3, SALL4 ZFC4 G921D (HT-SELEX) (Mus musculus, UniProt Q8BX22 870-940, G921D)
T3 sequence: T1 sequence with G52D
In short: as §1

Sequence | binding signal (SALL4 ZFC4 WT (HT-SELEX)) [fold-change vs cycle 0] | binding signal [1] [fold-change vs cycle 0] | binding signal [2] [fold-change vs cycle 0]
AAGACA | 1.28 ± 0.0466 | 1.42 ± 0.0793 | 1.35 ± 0.0674
AGCTAC | 0.674 ± 0.0463 | 0.7802 ± 0.0018 | 0.874 ± 0.026
TACTGA | 1.38 ± 0.119 | 1.53 ± 0.139 | 1.42 ± 0.164
CGTGTA | 0.651 ± 0.0387 | 0.756 ± 0.0247 | 0.812 ± 0.0246
TAACTA | 2.23 ± 0.0839 | 2.06 ± 0.126 | 1.82 ± 0.187
AGGCTA | 0.619 ± 0.0154 | 0.751 ± 0.013 | 0.829 ± 0.0213
CACTAC | 0.801 ± 0.0178 | 0.9075 ± 0.0089 | 0.938 ± 0.0237
AGACCC | 0.415 ± 0.0196 | 0.511 ± 0.0173 | 0.612 ± 0.0617
TGGGAA | 0.795 ± 0.0577 | 0.859 ± 0.0429 | 0.877 ± 0.0259
CTTCTA | 1.36 ± 0.0301 | 1.53 ± 0.0956 | 1.4 ± 0.104
CCAAAA | 0.9105 ± 0.0059 | 0.953 ± 0.0119 | 0.997 ± 0.0429
CCAAAG | 0.69 ± 0.0265 | 0.801 ± 0.0292 | 0.848 ± 0.0204
AACAGC | 0.555 ± 0.024 | 0.644 ± 0.0188 | 0.761 ± 0.0273
ATAAGA | 2.45 ± 0.123 | 2.3 ± 0.143 | 1.92 ± 0.245
AGTTGG | 0.73 ± 0.0169 | 0.834 ± 0.0159 | 0.883 ± 0.0279
ACGATC | 0.662 ± 0.038 | 0.773 ± 0.0211 | 0.907 ± 0.0183
GTTCAA | 1.2 ± 0.0638 | 1.34 ± 0.0679 | 1.3 ± 0.0535
AGAGAG | 0.922 ± 0.0426 | 1.09 ± 0.0215 | 1.14 ± 0.0249
CGACAA | 0.4483 ± 0.00206 | 0.523 ± 0.0149 | 0.653 ± 0.0169
CACGGA | 0.395 ± 0.0417 | 0.459 ± 0.0312 | 0.571 ± 0.0613
ATCTGC | 0.624 ± 0.0226 | 0.711 ± 0.0187 | 0.798 ± 0.0337

Sequence | binding signal (SALL4 ZFC4 WT (HT-SELEX)) [fold-change vs cycle 0] | binding signal [1] [fold-change vs cycle 0] | binding signal [2] [fold-change vs cycle 0]
TACATA | 2.44 ± 0.175 | 2.02 ± 0.121 | 1.78 ± 0.178
GGGTTA | 0.864 ± 0.0423 | 0.939 ± 0.0501 | 0.958 ± 0.0312
CTTGAA | 1.25 ± 0.0309 | 1.42 ± 0.0651 | 1.32 ± 0.0914
AAACGT | 1.02 ± 0.0198 | 1.17 ± 0.0143 | 1.14 ± 0.0434
CACTCG | 0.397 ± 0.0122 | 0.459 ± 0.00566 | 0.562 ± 0.0414
CGTCTC | 0.379 ± 0.0073 | 0.467 ± 0.0242 | 0.574 ± 0.0434
TTAGAA | 1.97 ± 0.0545 | 2.01 ± 0.0848 | 1.75 ± 0.166
CCTCAG | 0.494 ± 0.0292 | 0.591 ± 0.0293 | 0.666 ± 0.0425
ACCTCC | 0.552 ± 0.031 | 0.625 ± 0.0479 | 0.721 ± 0.0399
GGGAAC | 0.517 ± 0.0146 | 0.591 ± 0.0347 | 0.653 ± 0.041
ATCCCA | 0.89 ± 0.0366 | 0.976 ± 0.0258 | 0.979 ± 0.0303
CCGAAG | 0.38 ± 0.0225 | 0.441 ± 0.0244 | 0.553 ± 0.046
GTAGAA | 1.21 ± 0.0427 | 1.36 ± 0.0162 | 1.27 ± 0.0697
AGTCGA | 0.617 ± 0.0356 | 0.697 ± 0.0314 | 0.807 ± 0.0559
GTGCAA | 0.539 ± 0.0349 | 0.616 ± 0.0276 | 0.721 ± 0.0304
AGCTAT | 1.19 ± 0.0625 | 1.26 ± 0.0563 | 1.27 ± 0.0842
GCCTGA | 0.303 ± 0.0278 | 0.386 ± 0.0159 | 0.497 ± 0.0446
AATTCC | 1.34 ± 0.0764 | 1.36 ± 0.0844 | 1.31 ± 0.0693
ACACTC | 0.798 ± 0.0206 | 0.908 ± 0.0437 | 0.948 ± 0.0215
ATGTGG | 0.714 ± 0.021 | 0.787 ± 0.0136 | 0.851 ± 0.0464
ATTGCA | 1.16 ± 0.0389 | 1.12 ± 0.0435 | 1.18 ± 0.0324

— article PMC9838217, “Structure of SALL4 zinc finger domain reveals link between AT-rich DNA binding and Okihiro syndrome”
